Calls of active or inactive are those of the source.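 Rule for the calls: active = GFP response above 150% of the DMSO level; inconclusive = fewer than 70 events counted for a yeast strain; inactive = the rest.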

A short description of the first assay: TOR pathway CIT2 reporter hit retest – S. cerevisiae, GFP fusion, cherry picks, mother/daughter gates, confirmation (AID 2274). Particulars: S. cerevisiae CIT2-GFP strain, flow cytometry, 3 h; at 10 µM; stronger effect = higher value. (A flow cytometer gives signals particle by particle.)
For the compound `Cc1c(O)nc(SC2CC(=O)N(c3ccccc3)C2=O)[nH]c1=O` (stereo not given), the GFP response, % of DMSO is 96.4% (inactive).
As to `COC(=O)c1ccc(/C=N\NC(=O)c2ccc(C)cc2Cl)cc1`, the GFP response, % of DMSO was 103% (inactive).
With `Cc1cccc(CS(=O)(=O)c2ncc(Cl)c(C(=O)NCc3ccccc3)n2)c1`, the GFP response, % of DMSO was 95.2% (inactive).
Same read-out and setting: in the case of `Cc1ccc(S(=O)(=O)N2CCCC2C(=O)OCc2ccco2)cc1` (stereo not given) it was 112% (inactive); in that of `Clc1ccc(N=c2ssnc2Cl)cc1`, 104% (inactive).
On the same count and under the same terms, for `O=C1c2ccccc2C(=O)C2OC12` (stereo not given) the value was 101% (inactive); for `CCCc1[nH]nc2c1C(c1ccc(OC)cc1OC)C(C#N)=C(N)O2` (stereo not given), 94% (inactive).
On to `O=[N+]([O-])c1ncccc1OCc1ccc(-c2ccccc2)cc1`, for which the GFP response, % of DMSO is 123% (inactive).
On to `C/C(=N/NS(=O)(=O)c1ccccc1)c1ccc(NC(=O)C(F)(F)F)cc1`, for which the GFP response, % of DMSO was 95% (inactive).
On the same count and under the same terms, in the case of `O=C1c2ccsc2SCCN1Cc1ccccc1` it was 92.6% (inactive); in that of `CCc1ccc(-c2csc(NC(=O)COC(=O)CCc3nc4ccccc4s3)n2)cc1`, 106% (inactive).
In the case of `COc1ccc(-c2nn(-c3ccccc3)cc2C(=O)NC(=S)NNC(=O)c2ccncc2)cc1`, the GFP response, % of DMSO was 107% (inactive).
The same measure, in the same setting: for `CCOC(=O)Cc1csc(NC(=O)CSc2nnc(-c3ccc(C)cc3)o2)n1` the value was 104% (inactive); for `CCOC(=O)C1=C(Cc2ccc(Cl)cc2)C(=O)c2ccccc2C1=O`, 99.3% (inactive); for `COC(=O)c1ccc(N2C(=O)CC(SCCN)C2=O)cc1` (stereo not given), 100% (inactive).
Same read-out and setting: in the case of `O=S1(=O)Nc2c(ccc3cccnc23)-c2ccccc21` it was 111% (inactive); in that of `Cc1cccc2c1NC(=O)/C2=C\C(=O)c1cccs1`, 92.6% (inactive).
On the same count and under the same terms, for `Nc1cccnc1S(=O)(=O)c1cccc(C(F)(F)F)c1` the value was 96.9% (inactive); for `CC(Oc1ccc(Br)cc1)C(=O)Nc1nc(-c2ccccn2)cs1` (stereo not given), 98.3% (inactive).
`O=C1Nc2ccccc2C(=O)C1(Cl)Cc1ccccc1` (stereo not given): the GFP response, % of DMSO is 94.4% (inactive).
Same read-out and setting: for `Cc1ccc(C(c2cc(Cl)c3cccnc3c2O)N2CCN(C)CC2)cc1` (stereo not given) the value was 119% (inactive); for `Cc1ccc(C)c(NC(=O)c2ccccc2O)c1`, 93.1% (inactive); for `CN(C)CCCNc1cc(C(C)(C)C)nc2c(-c3ccc(Cl)cc3)cnn12`, 93.1% (inactive).
Same read-out and setting: for `O=C(O)c1ccc(N/N=C/c2c(F)cccc2Cl)cc1` the value was 96.4% (inactive); for `O=C(O)c1ccccc1C(=O)N1CCN(c2cccc(Cl)c2)CC1`, 96.4% (inactive); for `O=C(COC(=O)CCc1nc2ccccc2s1)Nc1nc(-c2ccccc2)cs1`, 102% (inactive).
In the case of `O=[N+]([O-])c1cc(O)c2ncccc2c1`, the GFP response, % of DMSO is 122% (inactive).
Same read-out and setting: for `NC1=NC(=O)C(CC(=O)c2ccc(Cl)cc2)S1` (stereo not given) the value was 96.4% (inactive).
On the same count and under the same terms, for `NC(=O)C1CCN(C(=S)NCCc2ccccc2)CC1` the value was 101% (inactive).
Regarding `COc1ccc(-c2cc(C(F)(F)F)nc(S(C)(=O)=O)n2)cc1`, the GFP response, % of DMSO was 95.2% (inactive).
The same measure, in the same setting: for `Oc1c(C(Nc2cccc(C(F)(F)F)c2)c2ccncc2)ccc2cccnc12` (stereo not given) the value was 99.3% (inactive); for `CC(=O)Nc1cccc(Oc2ccc(-c3noc(C)n3)cc2)c1`, 97.3% (inactive).
Same read-out and setting: in the case of `N#C/C(C(=O)Nc1ccc(Cl)cc1)=C(/S)Nc1ccccc1` it was 105% (inactive); in that of `COc1ccc(NC2=C(Cl)C(=O)N(CCc3ccccc3)C2=O)c(OC)c1`, 98.4% (inactive); in that of `CCN=C(NCC)SC1CC(=O)N(c2cccc(OCC)c2)C1=O` (stereo not given), 103% (inactive).
On the same count and under the same terms, in the case of `Cn1c(=O)[nH]c(=O)c2c1nc(N1CCCCC1)n2CCOc1ccccc1` it was 103% (inactive).
As for `CC(=O)Nc1ccc(NC(=O)c2nc(S(=O)(=O)Cc3ccccc3)ncc2Cl)cc1`, the GFP response, % of DMSO is 100% (inactive).
In the case of `COc1cc(CCN2C(=O)c3cccc4cccc(c34)C2=O)c(S(=O)(=O)NCCCO)cc1OC`, the GFP response, % of DMSO is 95% (inactive).
As to `CCOc1cc(C)c(S(=O)(=O)N2CCCC2)cc1C`, the GFP response, % of DMSO was 78.5% (inactive).
On to `CC1CCCCN1S(=O)(=O)c1ccc(C(=O)Nc2nnc(-c3ccccc3Cl)o2)cc1` (stereo not given), for which the GFP response, % of DMSO was 99.7% (inactive).

Staying with this assay, now noted: S. cerevisiae CIT2-GFP strain, flow cytometry, 3 h; measured here: daughter cell gate; at 10 µM; stronger effect = higher value.
On to `Cc1c(O)nc(SC2CC(=O)N(c3ccccc3)C2=O)[nH]c1=O` (stereo not given), for which the GFP response, % of DMSO was determined as 98.3%.
Still for that read-out and setting: in the case of `COC(=O)c1ccc(/C=N\NC(=O)c2ccc(C)cc2Cl)cc1` it was 105%; in that of `Cc1cccc(CS(=O)(=O)c2ncc(Cl)c(C(=O)NCc3ccccc3)n2)c1`, 91.5%; in that of `Cc1ccc(S(=O)(=O)N2CCCC2C(=O)OCc2ccco2)cc1` (stereo not given), 111%.
As to `Clc1ccc(N=c2ssnc2Cl)cc1`, the GFP response, % of DMSO was found to be 105%.
`O=C1c2ccccc2C(=O)C2OC12` (stereo not given) yielded a GFP response, % of DMSO of 100%.
The same measure, in the same setting: for `CCCc1[nH]nc2c1C(c1ccc(OC)cc1OC)C(C#N)=C(N)O2` (stereo not given) the value was 89.9%; for `O=[N+]([O-])c1ncccc1OCc1ccc(-c2ccccc2)cc1`, 126%; for `C/C(=N/NS(=O)(=O)c1ccccc1)c1ccc(NC(=O)C(F)(F)F)cc1`, 96.4%.
The same measure, in the same setting: in the case of `O=C1c2ccsc2SCCN1Cc1ccccc1` it was 91.7%.
The same measure, in the same setting: in the case of `CCc1ccc(-c2csc(NC(=O)COC(=O)CCc3nc4ccccc4s3)n2)cc1` it was 101%; in that of `COc1ccc(-c2nn(-c3ccccc3)cc2C(=O)NC(=S)NNC(=O)c2ccncc2)cc1`, 108%; in that of `CCOC(=O)Cc1csc(NC(=O)CSc2nnc(-c3ccc(C)cc3)o2)n1`, 98.3%.
Consider `CCOC(=O)C1=C(Cc2ccc(Cl)cc2)C(=O)c2ccccc2C1=O`, for which the GFP response, % of DMSO was found to be 102%.
Still for that read-out and setting: in the case of `COC(=O)c1ccc(N2C(=O)CC(SCCN)C2=O)cc1` (stereo not given) it was 103%.
The same measure, in the same setting: for `O=S1(=O)Nc2c(ccc3cccnc23)-c2ccccc21` the value was 108%; for `Cc1cccc2c1NC(=O)/C2=C\C(=O)c1cccs1`, 99.7%.
The same measure, in the same setting: in the case of `Nc1cccnc1S(=O)(=O)c1cccc(C(F)(F)F)c1` it was 99.1%.
Compound `CC(Oc1ccc(Br)cc1)C(=O)Nc1nc(-c2ccccn2)cs1` (stereo not given) yielded a GFP response, % of DMSO of 97.2%.
The same measure, in the same setting: for `O=C1Nc2ccccc2C(=O)C1(Cl)Cc1ccccc1` (stereo not given) the value was 95.8%; for `Cc1ccc(C(c2cc(Cl)c3cccnc3c2O)N2CCN(C)CC2)cc1` (stereo not given), 97.4%; for `Cc1ccc(C)c(NC(=O)c2ccccc2O)c1`, 95.8%.
Compound `CN(C)CCCNc1cc(C(C)(C)C)nc2c(-c3ccc(Cl)cc3)cnn12` registered a GFP response, % of DMSO of 94%.
Compound `O=C(O)c1ccc(N/N=C/c2c(F)cccc2Cl)cc1` showed a GFP response, % of DMSO of 92.7%.
The same measure, in the same setting: in the case of `O=C(O)c1ccccc1C(=O)N1CCN(c2cccc(Cl)c2)CC1` it was 98.3%; in that of `O=C(COC(=O)CCc1nc2ccccc2s1)Nc1nc(-c2ccccc2)cs1`, 98.1%; in that of `O=[N+]([O-])c1cc(O)c2ncccc2c1`, 112%.
As to `NC1=NC(=O)C(CC(=O)c2ccc(Cl)cc2)S1` (stereo not given), the GFP response, % of DMSO worked out at 96.4%.
The compound `NC(=O)C1CCN(C(=S)NCCc2ccccc2)CC1` yielded a GFP response, % of DMSO of 103%.
Still for that read-out and setting: for `COc1ccc(-c2cc(C(F)(F)F)nc(S(C)(=O)=O)n2)cc1` the value was 98.1%; for `Oc1c(C(Nc2cccc(C(F)(F)F)c2)c2ccncc2)ccc2cccnc12` (stereo not given), 102%; for `CC(=O)Nc1cccc(Oc2ccc(-c3noc(C)n3)cc2)c1`, 95.6%.
Same read-out and setting: for `N#C/C(C(=O)Nc1ccc(Cl)cc1)=C(/S)Nc1ccccc1` the value was 105%.
On the same count and under the same terms, in the case of `COc1ccc(NC2=C(Cl)C(=O)N(CCc3ccccc3)C2=O)c(OC)c1` it was 98.4%; in that of `CCN=C(NCC)SC1CC(=O)N(c2cccc(OCC)c2)C1=O` (stereo not given), 103%; in that of `Cn1c(=O)[nH]c(=O)c2c1nc(N1CCCCC1)n2CCOc1ccccc1`, 101%.
With `CC(=O)Nc1ccc(NC(=O)c2nc(S(=O)(=O)Cc3ccccc3)ncc2Cl)cc1`, the GFP response, % of DMSO amounted to 101%.
The same measure, in the same setting: for `COc1cc(CCN2C(=O)c3cccc4cccc(c34)C2=O)c(S(=O)(=O)NCCCO)cc1OC` the value was 96.4%.
Same read-out and setting: for `CCOc1cc(C)c(S(=O)(=O)N2CCCC2)cc1C` the value was 72.1%.
`CC1CCCCN1S(=O)(=O)c1ccc(C(=O)Nc2nnc(-c3ccccc3Cl)o2)cc1` (stereo not given) yielded a GFP response, % of DMSO of 101%.

Values taken from PubChem BioAssay.
